Reference: PubChem BioAssay AID651699 (Sanford-Burnham Center for Chemical Genomics, 2012)
The whole screen tested about 360,000 compounds, of which about 2,100 (0.58%) were called active. Shown is part of a subset that was picked to be rich in actives. A number with no mark means an inactive call. Cut-off read from the data, not from the text of the source: active = inhibition above about 36%; inactive = the rest.

molecular target: NEDD8-conjugating enzyme Ubc12 (Homo sapiens) + NEDD8-activating enzyme E1 regulatory subunit (Homo sapiens) (UniProt P61081+Q13564); experiment: inhibitors of cullin neddylation, primary screen, biochemical, TR-FRET, uHTS, NAE and Ubc12 (AID 651699); settings: at 25 µM, stronger effect = higher value
Sequence (P61081 whole entry, looked up): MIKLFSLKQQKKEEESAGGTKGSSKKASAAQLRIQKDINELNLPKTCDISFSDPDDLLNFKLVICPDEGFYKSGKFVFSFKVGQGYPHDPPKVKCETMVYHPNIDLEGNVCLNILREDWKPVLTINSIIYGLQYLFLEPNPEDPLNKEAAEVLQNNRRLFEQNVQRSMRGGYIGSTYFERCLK
Sequence (Q13564 whole entry, looked up): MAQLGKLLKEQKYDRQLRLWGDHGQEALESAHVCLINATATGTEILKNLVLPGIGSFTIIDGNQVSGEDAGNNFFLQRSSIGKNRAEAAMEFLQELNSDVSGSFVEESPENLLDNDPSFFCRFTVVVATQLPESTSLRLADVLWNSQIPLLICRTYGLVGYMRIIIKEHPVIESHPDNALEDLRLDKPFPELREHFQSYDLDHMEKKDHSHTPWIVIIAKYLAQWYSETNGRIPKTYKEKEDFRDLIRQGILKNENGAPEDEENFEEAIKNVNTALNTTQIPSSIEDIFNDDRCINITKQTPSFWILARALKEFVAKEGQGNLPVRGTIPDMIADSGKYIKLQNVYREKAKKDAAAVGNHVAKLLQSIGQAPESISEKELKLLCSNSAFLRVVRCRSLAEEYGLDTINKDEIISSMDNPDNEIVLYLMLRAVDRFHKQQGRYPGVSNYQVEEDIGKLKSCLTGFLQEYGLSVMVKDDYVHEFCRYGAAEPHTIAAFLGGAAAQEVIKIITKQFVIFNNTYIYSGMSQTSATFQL

SMILES	inhibition
O=C(N[C@H]1C/C=C\C(c2ccc(F)cc2)N(Cc2ccccc2)C(=O)C1)OCC1c2ccccc2-c2ccccc21 (some centres not stated)	-23.7%
CC(C)(C)OC(=O)NNc1c2ccccc2nc2ccccc12	48% (active)
COCCn1c(C)cc(C(=O)CSc2nnc(C3CC3)n2C2CC2)c1C	2.64%
Cc1cnc(CN(C)C(=O)C2CCC(=O)N(CCc3cccc(F)c3)C2)[nH]1 (configuration not stated)	-3.06%
C[N+](C)(C)CCNC(=O)c1c[nH]c2ccccc12	16.8%
COc1cc(C2C(C(=O)c3cccs3)=C(O)C(=O)N2CCN2CCOCC2)ccc1OCCC(C)C (configuration not stated)	-13.5%
COc1c(C(C)C)oc2cc3oc(=O)ccc3cc12	36.1%
CCOc1ccc(NS(=O)(=O)c2ccc(C)c(C(N)=O)c2)cc1	-4.92%
COc1ccc([N+](=O)[O-])cc1C1NN=C(c2cccc3ccccc23)S1 (configuration not stated)	-3.56%
COc1ccc(C(=O)NC(C)c2nccs2)cc1OC1CCN(C(C)C)CC1 (configuration not stated)	-0.68%
COc1ccc(Br)cc1/C=N/Nc1ccc(Cl)c(C(=O)O)c1	45.1% (active)
Cc1ccc2[nH]c3c(=O)n(CC(=O)NCCc4ccc(Cl)cc4)ncc3c2c1	-2.38%
COc1cc2ccccc2cc1C(=O)Nc1ccncc1	42.2% (active)
COc1ccc2oc(C(=O)N(CC(C)C)C3CCS(=O)(=O)C3)c(C)c2c1 (configuration not stated)	2.83%
C=CCn1c(COc2ccccc2C)nnc1SCC(=O)O	-1.87%
CC(=O)N1c2ccc(S(=O)(=O)N(C)CC(=O)N(C)Cc3ccccc3)cc2CC1C (configuration not stated)	1.96%

SMILES	inhibition
Cc1ccc(C)c(NC(=O)NNC(=O)c2ccc3ccccc3c2O)c1	41.2% (active)
N#Cc1ccc(/C=C2\CCn3c2nc2cc(C(=O)O)ccc2c3=O)cc1	63.7% (active)
COc1ccc(C(=O)COC(=O)c2c(C)noc2C)cc1Cl	-4.13%
O=C(CSc1nnc(-c2ccncc2)n1C1CCCCC1)Nc1ccccc1	-3.98%
Cc1nc2ccc(S(=O)(=O)NC(C(=O)N3CCCCCC3)C(C)C)cc2s1 (configuration not stated)	1.31%
Cc1ccnc(NC(=O)C(C)N2C(=O)c3ccccc3C2=O)c1 (configuration not stated)	9.23%
Cc1ccc(CN(Cc2cccnc2)C(=S)Nc2cccc(Cl)c2C)cc1	1.43%
Cc1cc(=O)[nH]c(SCc2ccc(Cl)cc2)n1	-1.58%
Cc1ccc(N/N=C2\COC(C)(C)CC2=O)cc1	0.52%
COc1ccc(N2CCN(C(c3cc4ccc(C)cc4[nH]c3=O)c3nnnn3C3CCCC3)CC2)cc1 (configuration not stated)	8.39%
COc1ccc(OC)c(/C=N/NC(=O)c2ccc[n+](CC(=O)c3ccccc3)c2)c1	-1.66%
O=C(NCc1cccc(Cl)c1)C1CCC(=O)N(C2CC2)C1 (configuration not stated)	-4.68%
COc1cccc(OC)c1C(=O)Nc1ccc(Cc2ccncc2)cc1	7.29%
O=Cc1c(Nc2ccccc2Cl)nc2ccccn2c1=O	-6.5%
O=C(CNC(=O)c1ccccc1Br)NNC(=O)c1cccs1	7.39%
O=C(CN1C(=O)CC(c2ccccc2)=Nc2ccccc21)NC1CCCCC1	-13.9%
